The results in this text go back to PubChem BioAssay AID651636 (Sanford-Burnham Center for Chemical Genomics, 2012).

About 3,000 (0.83%) of roughly 360,000 compounds were called active. This is one part of a sample in which actives are shown more often than they occur. Values without a mark were called inactive. No stated cut-off is given here; in the data, active means inhibition above about 38%; inactive means the rest.

The target of this assay is G-protein coupled receptor 183 (Homo sapiens) (UniProt P32249). The assay is described as follows: blockers of oxysterol-driven EBI2 arrestin signaling – cell-based, luminescence, 7a,25-OHC stimulation, uHTS, primary screen (AID 651636).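 Further: enzyme fragment complementation signal reports receptor beta-arrestin coupling in cells; 0% = agonist plus DMSO wells and 100% = wells without agonist.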 To be noted: EBI2 beta-arrestin recruitment, 7a,25-OHC stimulated, at 5 µM, active compounds read high.
Chain of G-protein coupled receptor 183 (Homo sapiens) (P32249 whole entry, looked up, the tested form may be a part): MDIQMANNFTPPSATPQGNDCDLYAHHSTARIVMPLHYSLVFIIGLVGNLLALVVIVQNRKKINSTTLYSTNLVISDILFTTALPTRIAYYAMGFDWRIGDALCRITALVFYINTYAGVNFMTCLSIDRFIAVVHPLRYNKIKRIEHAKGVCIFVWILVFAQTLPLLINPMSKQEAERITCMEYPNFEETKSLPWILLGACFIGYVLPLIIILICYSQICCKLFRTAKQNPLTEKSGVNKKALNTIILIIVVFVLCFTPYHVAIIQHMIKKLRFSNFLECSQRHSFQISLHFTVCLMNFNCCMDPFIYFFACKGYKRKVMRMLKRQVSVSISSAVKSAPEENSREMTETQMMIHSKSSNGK
As a reminder, the inhibition is the change of the read-out against control, counted positive when it falls. In the case of `COCCNC(=S)c1ccc(OC)cc1`, the inhibition was -12.7%.

As to `COc1ccc([C@H]2CC(=O)C=C(/C=C/c3ccc(Cl)cc3)C2)cc1`, the inhibition was 44.1% (active).

With `Cn1c(=O)c(=O)n(C)c2cc(S(=O)(=O)CCC(=O)N3CCCCC3)ccc21`, the inhibition was -3.96%.

Take `CCOc1ccc(CCN2C(=S)N([C@@H](CC(C)C)CN3CCC[C@@H]3CN3C(=S)NC[C@@H]3Cc3ccc(O)cc3)C[C@@H]2CC(C)C)cc1`: the inhibition is 17.1%.

On to `CCOc1ccc(N(CC(=O)OC)S(=O)(=O)c2c(C)noc2C)cc1`, for which the inhibition is 1.12%.

For `CC(=O)c1nn(-c2cccc(Br)c2)cc1C(=O)c1cccc2ccccc12`, the inhibition was 12%.

On to `O=C(CC(c1ccccc1)c1ccccc1)NCC(O)c1ccc([N+](=O)[O-])cc1` (configuration not stated), for which the inhibition is 68.3% (active).

As for `O=C(COc1ccc(Cl)cc1)N1CCN(c2cccc(C(F)(F)F)c2)CC1`, the inhibition was 84.9% (active).

Regarding `COc1ccc(-c2nc3c(s2)CCc2onc(-c4ccc(OC)cc4)c2-3)cc1`, the inhibition was -3.33%.

Consider `CCOC(=O)c1cc(-c2nnc(-c3cc(OC)c(OC)c(OC)c3)o2)c(C)nc1C`, for which the inhibition is -9%.

As for `Cc1[nH]nc(SCC(=O)NCC(C)C)c1[N+](=O)[O-]`, the inhibition is -0.06%.

As for `COc1ccc(-n2c(Cc3cccn3C)nnc2SCC(=O)Nc2cc(C)cc(C)c2)cc1`, the inhibition is 49.5% (active).

For `COc1cc(C(C)=O)ccc1OC(=O)CN1C(=O)c2ccccc2C1=O`, the inhibition was -7.55%.

In the case of `CCCc1cc(=O)oc2cc(OCC(=O)Nc3ccc(CN4CCOCC4)cc3)c(Cl)cc12`, the inhibition is -0.759%.

As for `Cc1cc(C)c(C#N)c(SCc2ccc3c(c2)OCO3)n1`, the inhibition was -1.67%.

In the case of `CCN(CC)CCNc1nc(-c2ccc(OC(F)F)cc2)c(C)s1`, the inhibition is 7.54%.

As to `O=C1C=C(c2cc(C(F)(F)F)cc(C(F)(F)F)c2)C[C@@H](c2ccc3c(c2)OCO3)C1`, the inhibition is 14%.

Regarding `CN1C[C@@H](CO)O[C@@H](n2cnc3c(N4CCN(CCO)CC4)ncnc32)C1`, the inhibition is 5.76%.

Consider `Cc1ccc(CSCCNC(=O)CN(c2ccc(F)cc2)S(C)(=O)=O)cc1`, for which the inhibition was 59% (active).

In the case of `Cc1ccc(NC(=O)C2CC(=O)N(c3ccc4c(c3)OCCO4)C2)cc1S(=O)(=O)N1CCCCCC1` (configuration not stated), the inhibition is 14.6%.

On to `N#CC1=C(SCc2ccc(C#N)cc2)N=C(N)C(c2nc(-c3ccccc3)cs2)C12CCCCC2` (configuration not stated), for which the inhibition is 15.1%.

For the compound `Cc1ccccc1N1CCN(C(=O)c2cccnc2)CC1`, the inhibition is -10.5%.

`CCc1ccccc1NC(=S)Nc1cc(OC)c(NC(=O)C(C)C)cc1OC`: the inhibition is -4.78%.

In the case of `COc1ccc(C)cc1NC(=O)CSc1nnc(CC(=O)Nc2ccccc2F)n1C`, the inhibition was 6.35%.

For the compound `COc1ccc(/C=C/C(=O)c2cc(Br)ccc(=O)c2O)cc1`, the inhibition was -0.626%.

Regarding `COC(=O)c1ccc(NC(=O)CSc2nnc(Cc3cccn3C)n2-c2ccc(F)cc2)cc1`, the inhibition was -2.09%.

Take `CC(=O)N1c2ccc(S(=O)(=O)NCCC(=O)N(C)C3CCCCC3)cc2CC1C` (configuration not stated): the inhibition was -4.73%.

Turning to `CCN(CC(=O)NCc1cccs1)C(=O)c1ccccc1F`, the inhibition is 0.894%.

As for `O=C(O)/C=C/C(=O)NNc1ccc([N+](=O)[O-])cc1`, the inhibition was -16.6%.

Turning to `O=C(O/N=C(/c1ccccc1)c1ccncc1)c1ccccc1[N+](=O)[O-]`, the inhibition is -3.57%.

`O=C(COc1ccccc1)Nc1ccc(N2CCN(C(=O)c3cccs3)CC2)cc1`: the inhibition is 3.87%.

As to `COc1cc(S(=O)(=O)N(Cc2cccs2)C2CC2)ccc1-n1cnnn1`, the inhibition is 6.23%.

As for `CN1CCN(C(=O)Cn2c(C(F)(F)F)nc3ccccc32)CC1`, the inhibition is -3.36%.

Consider `Cn1c(=O)cc(SCC(=O)N2CCN(C(=O)c3ccco3)CC2)c2ccccc21`, for which the inhibition was -7.92%.

For the compound `COc1ccc(N2CCN(Cc3ccc(Br)s3)CC2)cc1`, the inhibition is -1.05%.

As for `CCCc1nc2ccccc2c(C(=O)OCc2nnc(-c3cc(OC)c(OC)c(OC)c3)o2)c1CC`, the inhibition was 51.2% (active).

With `O=C(Cc1ccccc1Cl)N1CCN(c2ccccn2)CC1`, the inhibition is 7.34%.

Take `COc1ccc([C@H]2CC(=O)C=C(/C=C/c3ccccc3)C2)cc1`: the inhibition was 34.9%.

In the case of `CCOc1cccc(OCCCOc2cccc3cccnc23)c1`, the inhibition is 4.1%.

Take `Cc1ccc(C(=O)NCC(=O)OCC(=O)NC2CCCCCCC2)cc1`: the inhibition was -2.06%.

Consider `CCOc1nc(-c2ccc(OC)cc2)ccc1-c1noc(-c2cc(OC)c(OC)c(OC)c2)n1`, for which the inhibition was 49.3% (active).

Turning to `CSCCC(C(=O)NC1=NCCS1)N1C(=O)c2ccccc2C1=O` (configuration not stated), the inhibition was 1.85%.

As for `CCOc1ccc(CN(Cc2ccco2)S(=O)(=O)c2ccc(-n3cnnn3)c(OC)c2)cc1`, the inhibition was 50.9% (active).

`C=CCNc1nc(N)c(C(=C(C#N)C#N)c2ccccc2)s1`: the inhibition was -6.63%.

In the case of `CCOC(=O)N1CCN(C(=O)COC(=O)c2cccc(S(C)(=O)=O)c2)CC1`, the inhibition is -8.93%.

Regarding `COc1ccc(CN(Cc2ccco2)S(=O)(=O)c2ccc(S(=O)(=O)N3CCCC3)cc2)cc1`, the inhibition was -7.47%.

Take `CS(=O)(=O)N(CC(=O)N1CCN(c2ccc(F)cc2)CC1)C1CCCCC1`: the inhibition was -6.78%.

Take `CCOC(=O)C1CCCN(C(=O)Cn2ncc3c(=O)oc4ccc(C)cc4c32)C1` (configuration not stated): the inhibition is -3.84%.

`CC(=O)NC1=NN(C(C)=O)C(C)(CCS(=O)(=O)c2ccc(Cl)c(Cl)c2)S1` (configuration not stated): the inhibition is -4.01%.

For the compound `COc1ccc(NC(=O)N2CCCC(C(=O)Nc3ccccc3OC)C2)cc1` (configuration not stated), the inhibition was 18.7%.

As for `COC(=O)c1cccc(NS(C)(=O)=O)c1`, the inhibition is 1.19%.

Take `Cc1ccc(-c2cc(C(F)(F)F)n3ncc(C(=O)N4CCCCC4c4cccnc4)c3n2)cc1` (configuration not stated): the inhibition is 19.8%.

With `O=C(COc1ccc(Cl)cc1)NCCSc1ccccc1`, the inhibition was 26.9%.

As to `O=C(c1ccc(-n2cnnn2)cc1)N1CCN(C(c2ccccc2)c2ccccc2)CC1`, the inhibition was 79% (active).

For the compound `Cc1ccc(SCCC(=O)NC(C(C)C)C(C)C)cc1`, the inhibition was 5.4%.

Turning to `COCCNc1nc2nonc2nc1N(C)Cc1ccc(C)cc1`, the inhibition is -3.45%.

With `Cc1ccc(S(=O)(=O)NCC(=O)N(CC(=O)NC2CCCCC2)Cc2ccco2)cc1`, the inhibition was -11.2%.

As to `O=C(c1cc(=O)c2ccccc2o1)N1CCN(c2ccccc2)CC1`, the inhibition is 48.1% (active).

For `COC1=CC(=O)OC(C)(c2ccccc2)C1` (configuration not stated), the inhibition is -4.31%.

With `CC(C)CC1(C)NC(=O)N(CC(=O)Nc2ccc3c(c2)OCCO3)C1=O` (configuration not stated), the inhibition is 10.5%.

`O=C(NNC(=O)c1ccc2ccccc2c1)c1ccc(Cl)cc1`: the inhibition is 60.9% (active).

In the case of `Cc1cc(C)c(C#N)c(SCc2[nH]nc3c2C(c2ccccc2)C(C#N)=C(N)O3)n1` (configuration not stated), the inhibition was 63.3% (active).

Turning to `CCCc1ccc(OCC(O)CN2CCN(C(=O)OCC)CC2)cc1` (configuration not stated), the inhibition is 22.6%.

As for `CC(C)C[C@@H]1COc2cc(N3CCC[C@@H]3CO)ccc2S(=O)(=O)N1`, the inhibition is -0.978%.

On to `CC(C)(C)C1CCC(=NNC(=O)c2ccc(Br)o2)CC1` (configuration not stated), for which the inhibition is -9.46%.

As for `COC(=O)[C@H](CC(C)C)NC(=O)N1CCCCC1C` (some centres not stated), the inhibition is -4.31%.

Take `NCCCCC(C(=O)O)N(C(=O)OCc1ccccc1)C(=O)OCc1ccccc1` (configuration not stated): the inhibition is -5.81%.

Take `COc1cccc(-c2cnc(OC(C)(C)C)nc2OC(C)(C)C)c1`: the inhibition was -3.37%.

Consider `O=C(NCN1CCN(CCO)CC1)c1cnccn1`, for which the inhibition was -9.7%.

In the case of `Cc1c(Br)c([N+](=O)[O-])nn1CC(=O)N1CCN(Cc2ccccc2)CC1`, the inhibition was -9.97%.

As for `Brc1ccc(/C=N/N2CCN(C3c4ccccc4-c4ccccc43)CC2)s1`, the inhibition was 6.47%.

Consider `OC[C@@H]1CN(C2CCCC2)C[C@H](n2cnc3c(NC4CCC4)ncnc32)O1`, for which the inhibition was -9.08%.

`COc1ccc([C@H]2CC(=O)C=C(c3ccc(CO)cc3)C2)cc1`: the inhibition is 29.6%.

`O=S(=O)(c1ccc(Sc2nnc3ccccn23)nc1)N1CCOCC1`: the inhibition is -9.4%.

As for `CN(O)C(=S)c1ccccc1`, the inhibition was 43% (active).

Regarding `FC(F)(F)c1cccc(-c2nc3ccccc3n2C(c2ccccc2)c2nc3ccccc3[nH]2)c1` (configuration not stated), the inhibition is 8.62%.

Regarding `CC1CN(C(=S)Nc2cccc(F)c2)CC(C)O1` (configuration not stated), the inhibition was -5.04%.

In the case of `O=C(CN1CCOCC1)Nc1c2c(nc3c1CCC3)CCC2`, the inhibition was 7.47%.

As for `O=C(NCCN1C(=O)S/C(=C\c2cccnc2)C1=O)c1ccc(S(=O)(=O)N2CCCC2)cc1`, the inhibition was -1.14%.

Take `Cc1cc(C)cc(NC(=O)COc2coc(CN3CCN(c4ccccc4)CC3)cc2=O)c1`: the inhibition is -4.06%.

For `Cc1cc(Cl)c2oc(C(=O)N(C)C(C)c3ccccn3)c(C)c2c1` (configuration not stated), the inhibition is 4.48%.

`CC[C@@H]1Cc2cc(O)ccc2C2=C1c1ccc(O)cc1C[C@H]2CC`: the inhibition was 49.4% (active).

For the compound `c1ccc(C(c2ccccc2)N2CCN(Cc3nnnn3C3CCCCC3)CC2)cc1`, the inhibition was 60.9% (active).

Turning to `COc1ccc(OCC(=O)N2CCN(C(=O)COc3ccccc3)CC2)cc1`, the inhibition is 50.8% (active).

Take `Cc1cccc(C(=O)NNC(=O)CSc2nnc(C(C)C)n2C)c1`: the inhibition was 2.91%.

Take `CN(Cc1ccc(F)cc1)C(=O)COc1ccc2ccccc2c1`: the inhibition is 93.1% (active).

As to `NS(=O)(=O)c1ccccc1NC(=O)c1c(O)c2ccccc2[nH]c1=O`, the inhibition was 2.5%.

Consider `Oc1ccc2ccccc2c1N=Nc1nccs1`, for which the inhibition is 58.9% (active).

For `CCn1c(SCC(=O)NNC(=O)c2ccc(OC)cc2)nnc1C(C)C`, the inhibition is 12.9%.

On to `Clc1cccc(N=C2NN=C(c3ccc4c(c3)OCCO4)CS2)c1`, for which the inhibition was 49.5% (active).

Consider `COC(=O)CNC(=O)C(CCSC)NC(C)=O` (configuration not stated), for which the inhibition is 5.29%.

`CN1CCCN(S(=O)(=O)c2ccc3c(c2)OCCO3)CC1`: the inhibition was -1.61%.
